Data on two sequences can be found in publication PMC7862700, “An all-to-all approach to the identification of sequence-specific readers for epigenetic DNA modifications on cytosine”.

Experiment in all cases: DAPPL (digital affinity profiling via proximity ligation, sequencing); 10 mM Tris-HCl pH 7.5, 50 mM NaCl, 1 mM DTT, 4% glycerol, room temperature, 30 min; GST-TFs on glutathione beads, 16-mer random dsDNA library, 0.1% formaldehyde crosslink after washing; high values mean tight binding
Settings in all cases: protein: recombinant; tags: N-terminal GST; dsDNA, one strand shown

Experiment [1] deals with T1, ELK1 (Homo sapiens, UniProt P19419 1-428).
T1 sequence: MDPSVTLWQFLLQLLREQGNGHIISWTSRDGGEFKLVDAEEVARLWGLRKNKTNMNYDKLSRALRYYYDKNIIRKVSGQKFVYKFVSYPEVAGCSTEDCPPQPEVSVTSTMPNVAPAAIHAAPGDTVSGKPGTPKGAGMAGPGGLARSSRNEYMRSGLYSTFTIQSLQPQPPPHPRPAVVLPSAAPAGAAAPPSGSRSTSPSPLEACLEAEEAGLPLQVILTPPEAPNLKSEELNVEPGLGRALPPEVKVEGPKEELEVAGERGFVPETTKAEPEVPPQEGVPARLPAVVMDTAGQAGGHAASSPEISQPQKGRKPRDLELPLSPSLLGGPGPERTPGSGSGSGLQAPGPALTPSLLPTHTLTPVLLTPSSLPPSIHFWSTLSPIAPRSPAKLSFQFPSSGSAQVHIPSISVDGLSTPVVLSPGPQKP
The method in brief:
(§1)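 Beads coated with glutathione captured GST-fused human transcription factors that had been expressed in yeast, and the factors were then given DNA barcodes and pooled with a tag-only sample. The pools were incubated with 200 nmole of a random double-stranded 16-mer DNA library in Tris/NaCl/DTT/glycerol buffer for 30 min at room temperature, washed, crosslinked with 0.1% formaldehyde and proximity-ligated with BsaI/T4 ligase at 37 °C for 1 h. PCR amplification and Illumina NextSeq500 sequencing came last. Binding signal is each hexamer's read frequency for a factor divided by its frequency for the tag-only sample.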

In experiment [2] the target is T2, GABPA (Homo sapiens, UniProt Q06546 1-454).
T2 sequence: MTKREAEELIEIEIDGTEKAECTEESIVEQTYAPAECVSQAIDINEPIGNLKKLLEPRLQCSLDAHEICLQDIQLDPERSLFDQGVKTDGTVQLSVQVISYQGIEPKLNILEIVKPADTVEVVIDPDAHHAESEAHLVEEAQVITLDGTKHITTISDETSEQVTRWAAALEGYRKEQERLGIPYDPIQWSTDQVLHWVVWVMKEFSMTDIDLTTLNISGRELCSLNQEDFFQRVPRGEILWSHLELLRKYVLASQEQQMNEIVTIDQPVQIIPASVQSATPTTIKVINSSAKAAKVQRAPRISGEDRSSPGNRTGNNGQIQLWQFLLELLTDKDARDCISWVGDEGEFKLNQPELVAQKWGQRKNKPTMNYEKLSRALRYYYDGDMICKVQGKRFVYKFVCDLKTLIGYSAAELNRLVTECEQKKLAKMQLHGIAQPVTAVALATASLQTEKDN
The method in brief:
as §1

In experiment [3] the target is ELF1 (Homo sapiens, UniProt P32519 1-619). The method in brief:
as §1

In experiment [4] the target is T3, EHF (Homo sapiens, UniProt Q9NZC4 1-300).
T3 sequence: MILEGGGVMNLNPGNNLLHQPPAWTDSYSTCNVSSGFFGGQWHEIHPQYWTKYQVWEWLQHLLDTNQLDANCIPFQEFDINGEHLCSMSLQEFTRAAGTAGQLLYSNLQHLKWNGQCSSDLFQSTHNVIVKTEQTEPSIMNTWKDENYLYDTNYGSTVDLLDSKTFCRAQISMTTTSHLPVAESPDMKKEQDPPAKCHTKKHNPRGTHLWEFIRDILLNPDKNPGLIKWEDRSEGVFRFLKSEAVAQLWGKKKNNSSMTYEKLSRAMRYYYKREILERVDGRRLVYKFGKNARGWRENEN
The method in brief:
as §1

The target of experiment [5] is SPI1 (Homo sapiens, UniProt P17947 1-270). The method in brief: as §1
The target of experiment [6] is SPIB (Homo sapiens, UniProt Q01892 1-262). The method in brief: as §1
Chain of SPIB (Q01892 whole entry): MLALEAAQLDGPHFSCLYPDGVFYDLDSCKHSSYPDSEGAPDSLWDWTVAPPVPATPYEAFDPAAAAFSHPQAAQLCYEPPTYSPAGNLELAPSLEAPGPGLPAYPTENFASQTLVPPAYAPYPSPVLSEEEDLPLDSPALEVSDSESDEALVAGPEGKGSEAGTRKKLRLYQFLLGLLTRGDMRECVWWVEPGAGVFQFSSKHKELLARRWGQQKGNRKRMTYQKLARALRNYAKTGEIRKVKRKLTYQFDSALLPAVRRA
Experiment [7] addresses T4, FEV (Homo sapiens, UniProt Q99581 1-238).
T4 sequence: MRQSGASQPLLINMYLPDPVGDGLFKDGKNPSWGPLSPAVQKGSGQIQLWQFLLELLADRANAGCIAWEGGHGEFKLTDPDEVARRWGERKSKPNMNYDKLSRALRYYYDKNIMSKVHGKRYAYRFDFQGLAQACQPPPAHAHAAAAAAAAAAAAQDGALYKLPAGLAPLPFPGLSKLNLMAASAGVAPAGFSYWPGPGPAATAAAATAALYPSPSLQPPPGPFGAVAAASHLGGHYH
The method in brief:
as §1

The target of experiment [8] is ETV5 (Homo sapiens, UniProt P41161 1-510). The method in brief: as §1
Chain of ETV5 (P41161 whole entry): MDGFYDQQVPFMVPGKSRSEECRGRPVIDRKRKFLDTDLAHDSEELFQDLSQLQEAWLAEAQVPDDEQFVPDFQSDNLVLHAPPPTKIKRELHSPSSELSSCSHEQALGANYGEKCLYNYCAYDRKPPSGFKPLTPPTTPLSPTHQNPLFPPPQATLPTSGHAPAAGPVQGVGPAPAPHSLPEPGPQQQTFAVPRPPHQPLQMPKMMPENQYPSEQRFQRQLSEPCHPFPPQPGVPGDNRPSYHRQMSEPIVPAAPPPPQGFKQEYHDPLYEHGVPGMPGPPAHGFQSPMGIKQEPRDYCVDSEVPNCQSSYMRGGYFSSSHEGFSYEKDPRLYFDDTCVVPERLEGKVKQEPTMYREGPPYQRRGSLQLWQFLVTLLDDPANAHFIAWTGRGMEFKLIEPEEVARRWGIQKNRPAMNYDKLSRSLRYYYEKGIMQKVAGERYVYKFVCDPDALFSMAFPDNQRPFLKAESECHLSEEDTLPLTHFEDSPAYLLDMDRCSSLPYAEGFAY
For experiment [9], the target named is T5, ELK4 (Homo sapiens, UniProt P28324-2 1-405).
T5 sequence: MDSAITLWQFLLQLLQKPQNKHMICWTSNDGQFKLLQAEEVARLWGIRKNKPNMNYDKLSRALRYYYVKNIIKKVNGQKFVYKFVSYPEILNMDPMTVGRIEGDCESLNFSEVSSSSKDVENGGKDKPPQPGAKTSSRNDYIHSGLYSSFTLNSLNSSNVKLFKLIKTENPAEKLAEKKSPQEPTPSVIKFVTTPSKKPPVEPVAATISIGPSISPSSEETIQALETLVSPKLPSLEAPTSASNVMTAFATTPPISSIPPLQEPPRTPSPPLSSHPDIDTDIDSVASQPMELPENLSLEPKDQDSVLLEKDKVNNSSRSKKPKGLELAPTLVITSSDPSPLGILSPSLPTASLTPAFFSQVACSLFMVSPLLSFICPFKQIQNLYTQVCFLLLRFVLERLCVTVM
The method, boiled down: as §1

The target in experiment [10] is ETV1 (Homo sapiens, UniProt P50549 1-477). The method in brief: as §1
Chain of ETV1 (P50549 whole entry): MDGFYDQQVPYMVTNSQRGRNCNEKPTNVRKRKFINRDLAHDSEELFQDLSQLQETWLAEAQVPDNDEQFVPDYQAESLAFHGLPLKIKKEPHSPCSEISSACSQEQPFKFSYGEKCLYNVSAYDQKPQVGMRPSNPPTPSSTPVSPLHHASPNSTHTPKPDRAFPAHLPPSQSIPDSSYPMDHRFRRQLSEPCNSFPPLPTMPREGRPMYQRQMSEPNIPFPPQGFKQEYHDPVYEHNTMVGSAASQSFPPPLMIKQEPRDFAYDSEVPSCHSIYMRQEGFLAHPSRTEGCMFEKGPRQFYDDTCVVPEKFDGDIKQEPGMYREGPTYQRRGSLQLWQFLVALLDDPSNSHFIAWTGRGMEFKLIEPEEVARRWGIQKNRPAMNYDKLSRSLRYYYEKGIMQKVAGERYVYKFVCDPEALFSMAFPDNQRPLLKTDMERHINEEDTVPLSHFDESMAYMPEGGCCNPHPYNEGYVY
Experiment [11] has as its target T6, SPDEF (Homo sapiens, UniProt O95238 1-335).
T6 sequence: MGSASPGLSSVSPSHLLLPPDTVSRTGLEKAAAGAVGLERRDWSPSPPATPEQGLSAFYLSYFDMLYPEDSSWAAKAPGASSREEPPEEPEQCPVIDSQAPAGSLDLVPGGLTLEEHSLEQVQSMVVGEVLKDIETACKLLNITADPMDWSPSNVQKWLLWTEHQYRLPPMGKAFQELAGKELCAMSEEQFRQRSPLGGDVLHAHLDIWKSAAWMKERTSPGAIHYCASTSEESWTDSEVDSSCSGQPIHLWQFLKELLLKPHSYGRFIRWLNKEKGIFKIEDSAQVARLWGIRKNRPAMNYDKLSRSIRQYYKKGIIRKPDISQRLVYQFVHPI
The method in brief:
as §1

The target of experiment [12] is T7, ETV7 (Homo sapiens, UniProt Q9Y603 1-341).
T7 sequence: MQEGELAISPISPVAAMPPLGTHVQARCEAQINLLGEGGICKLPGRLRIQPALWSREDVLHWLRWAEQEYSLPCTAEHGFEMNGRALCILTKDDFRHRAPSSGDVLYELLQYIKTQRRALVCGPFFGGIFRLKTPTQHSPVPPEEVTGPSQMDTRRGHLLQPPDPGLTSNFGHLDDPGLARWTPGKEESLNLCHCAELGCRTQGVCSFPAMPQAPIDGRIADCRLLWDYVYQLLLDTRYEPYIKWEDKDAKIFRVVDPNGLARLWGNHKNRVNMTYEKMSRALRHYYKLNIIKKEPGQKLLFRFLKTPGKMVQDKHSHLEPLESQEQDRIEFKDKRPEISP
The method, boiled down:
as §1

The target of experiment [13] is T8, ETV3 (Homo sapiens, UniProt P41162-2 1-143).
T8 sequence: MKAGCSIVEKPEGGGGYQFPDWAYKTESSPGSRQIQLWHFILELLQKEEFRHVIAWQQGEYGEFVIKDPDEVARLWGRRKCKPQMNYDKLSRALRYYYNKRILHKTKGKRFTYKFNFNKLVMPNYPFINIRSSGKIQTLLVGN
The method, boiled down: as §1

In experiment [14] the target is ETV6 (Homo sapiens, UniProt P41212 1-452). The method in brief: as §1
Chain of ETV6 (P41212 whole entry): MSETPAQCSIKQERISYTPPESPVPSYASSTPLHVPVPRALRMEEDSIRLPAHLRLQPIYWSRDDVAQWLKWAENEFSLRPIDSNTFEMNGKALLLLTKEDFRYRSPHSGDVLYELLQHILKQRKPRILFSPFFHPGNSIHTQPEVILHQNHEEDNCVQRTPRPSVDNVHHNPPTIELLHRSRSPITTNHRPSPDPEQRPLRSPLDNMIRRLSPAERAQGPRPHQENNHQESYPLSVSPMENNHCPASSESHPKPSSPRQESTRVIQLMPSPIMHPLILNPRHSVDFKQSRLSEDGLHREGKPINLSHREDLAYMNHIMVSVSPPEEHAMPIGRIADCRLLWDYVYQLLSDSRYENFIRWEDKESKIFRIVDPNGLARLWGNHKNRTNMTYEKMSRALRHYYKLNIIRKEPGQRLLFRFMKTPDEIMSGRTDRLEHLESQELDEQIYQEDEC
In experiment [15] the target is ELF4 (Homo sapiens, UniProt Q99607 1-663). The method, boiled down: as §1
Chain of ELF4 (Q99607 whole entry): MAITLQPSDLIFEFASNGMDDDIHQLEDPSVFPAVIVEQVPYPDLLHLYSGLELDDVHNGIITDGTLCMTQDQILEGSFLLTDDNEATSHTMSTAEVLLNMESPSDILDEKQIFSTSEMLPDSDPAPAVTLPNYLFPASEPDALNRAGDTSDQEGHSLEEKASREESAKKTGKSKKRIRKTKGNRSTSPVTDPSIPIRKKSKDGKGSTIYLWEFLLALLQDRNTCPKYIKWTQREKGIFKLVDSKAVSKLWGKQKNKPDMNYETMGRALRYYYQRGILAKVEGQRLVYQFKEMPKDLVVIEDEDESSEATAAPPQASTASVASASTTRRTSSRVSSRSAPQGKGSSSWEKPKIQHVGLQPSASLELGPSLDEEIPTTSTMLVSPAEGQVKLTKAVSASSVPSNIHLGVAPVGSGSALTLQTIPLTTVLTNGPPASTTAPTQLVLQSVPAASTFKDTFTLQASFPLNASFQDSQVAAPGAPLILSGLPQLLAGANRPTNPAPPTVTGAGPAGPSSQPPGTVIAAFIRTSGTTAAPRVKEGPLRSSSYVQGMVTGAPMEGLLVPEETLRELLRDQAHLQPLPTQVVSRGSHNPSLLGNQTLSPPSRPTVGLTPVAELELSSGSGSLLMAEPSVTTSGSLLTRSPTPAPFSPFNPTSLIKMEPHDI
In experiment [16] the target is T9, ETV3L (Homo sapiens, UniProt Q6ZN32 1-361).
T9 sequence: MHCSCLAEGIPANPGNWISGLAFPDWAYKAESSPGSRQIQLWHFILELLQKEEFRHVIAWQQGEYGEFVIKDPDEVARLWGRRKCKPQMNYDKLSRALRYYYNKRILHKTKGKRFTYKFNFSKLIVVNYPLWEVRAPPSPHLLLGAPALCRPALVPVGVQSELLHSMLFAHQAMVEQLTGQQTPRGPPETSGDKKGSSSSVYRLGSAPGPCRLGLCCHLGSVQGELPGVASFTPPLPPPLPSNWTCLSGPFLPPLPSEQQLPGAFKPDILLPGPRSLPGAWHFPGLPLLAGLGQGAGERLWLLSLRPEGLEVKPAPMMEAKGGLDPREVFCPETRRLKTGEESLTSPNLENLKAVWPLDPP
The method in brief: as §1

For experiment [17], the target named is T10, ETS2 (Homo sapiens, UniProt P15036 1-469).
T10 sequence: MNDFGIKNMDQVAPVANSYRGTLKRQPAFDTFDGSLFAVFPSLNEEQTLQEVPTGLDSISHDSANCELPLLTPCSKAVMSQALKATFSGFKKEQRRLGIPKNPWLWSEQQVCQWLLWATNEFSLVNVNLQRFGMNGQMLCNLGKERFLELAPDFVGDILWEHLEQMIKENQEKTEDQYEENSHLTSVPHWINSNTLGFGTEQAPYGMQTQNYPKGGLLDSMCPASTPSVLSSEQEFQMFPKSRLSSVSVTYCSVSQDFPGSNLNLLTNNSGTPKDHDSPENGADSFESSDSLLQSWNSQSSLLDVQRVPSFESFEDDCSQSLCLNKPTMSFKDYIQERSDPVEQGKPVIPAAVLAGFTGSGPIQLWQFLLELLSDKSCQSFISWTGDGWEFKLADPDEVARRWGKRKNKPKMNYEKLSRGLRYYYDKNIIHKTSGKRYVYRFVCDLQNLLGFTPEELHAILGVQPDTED
The method in brief: as §1

Chain of ELF1 (P32519 whole entry): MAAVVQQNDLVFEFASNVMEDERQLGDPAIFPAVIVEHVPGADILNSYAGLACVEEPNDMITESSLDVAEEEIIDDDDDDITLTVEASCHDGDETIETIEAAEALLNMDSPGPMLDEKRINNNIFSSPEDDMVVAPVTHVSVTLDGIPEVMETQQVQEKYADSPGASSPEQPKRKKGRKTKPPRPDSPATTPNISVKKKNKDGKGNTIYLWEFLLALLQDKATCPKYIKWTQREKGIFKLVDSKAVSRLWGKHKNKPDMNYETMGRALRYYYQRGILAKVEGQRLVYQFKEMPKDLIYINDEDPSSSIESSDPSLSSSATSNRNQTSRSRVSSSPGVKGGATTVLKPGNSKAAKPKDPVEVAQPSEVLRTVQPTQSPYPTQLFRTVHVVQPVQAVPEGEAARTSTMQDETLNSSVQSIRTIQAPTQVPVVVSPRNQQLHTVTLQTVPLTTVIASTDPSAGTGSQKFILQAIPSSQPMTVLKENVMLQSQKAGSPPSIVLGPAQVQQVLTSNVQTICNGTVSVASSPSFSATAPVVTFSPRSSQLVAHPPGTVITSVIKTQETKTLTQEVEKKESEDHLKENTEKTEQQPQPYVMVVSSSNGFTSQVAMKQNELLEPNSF

Turning to TCGTCC, the binding signal in [1] was 1.1 fold enrichment (6-mer frequency, TF over GST control); in [2] it was 1.05 fold enrichment (6-mer frequency, TF over GST control); in [3], 1.03 fold enrichment (6-mer frequency, TF over GST control); in experiment [4], 1 fold enrichment (6-mer frequency, TF over GST control); in experiment [5], 1.03 fold enrichment (6-mer frequency, TF over GST control); in [6] it was 1.06 fold enrichment (6-mer frequency, TF over GST control). In addition, the binding signal is 1 fold enrichment (6-mer frequency, TF over GST control) in experiment [7]; 1.01 fold enrichment (6-mer frequency, TF over GST control) in experiment [8]; 1.15 fold enrichment (6-mer frequency, TF over GST control) in experiment [9]; 1.06 fold enrichment (6-mer frequency, TF over GST control) in experiment [10]; 1.08 fold enrichment (6-mer frequency, TF over GST control) in experiment [11]; 1.08 fold enrichment (6-mer frequency, TF over GST control) in [12]. In addition, the binding signal was 1.04 fold enrichment (6-mer frequency, TF over GST control) in experiment [13] and 1.08 fold enrichment (6-mer frequency, TF over GST control) in [14].
As for TGGGCA, the binding signal is 1.06 fold enrichment (6-mer frequency, TF over GST control) in [3]; 1.08 fold enrichment (6-mer frequency, TF over GST control) in experiment [5]; 1.01 fold enrichment (6-mer frequency, TF over GST control) in experiment [7]; 1.04 fold enrichment (6-mer frequency, TF over GST control) in experiment [8]; 1.04 fold enrichment (6-mer frequency, TF over GST control) in experiment [15]; 1.06 fold enrichment (6-mer frequency, TF over GST control) in experiment [9]. Besides, the binding signal in [16] is 1.04 fold enrichment (6-mer frequency, TF over GST control); in [17], 1.04 fold enrichment (6-mer frequency, TF over GST control); in experiment [14] it was 1.02 fold enrichment (6-mer frequency, TF over GST control).
